Measurements as given in PubChem BioAssay AID1645887 (National Center for Advancing Translational Sciences (NCATS), 2021).
Several values for one entry are separate records, joined by “and”; a condition that tells them apart may be missing. Equal values may be shown once. Hit rate of the full screen: of about 16,000 compounds, about 40 (0.2%) were called active. Inconclusive results (about 1%) are left out. Many of the other results were omitted from the sample, so actives are more common in it than they were. Unmarked numbers belong to inactive results. The call rests on the fitted dose curve; in most records, active means well fitted activation curve with a large enough effect; inconclusive means small, poorly fitted or top-dose-only effect, or another doubt; inactive means no such curve, though single readings can be large or run the other way.

Each compound was assayed against Rap guanine nucleotide exchange factor 4 (Homo sapiens) (UniProt Q8WZA2) (assay: Validation qHTS for agonist of cAMP-regulated guanine nucleotide exchange factor 4 (EPAC2)). Details: EPAC2 Rap1B BODIPY-GDP exchange, fluorescence; activation: active compounds read high.
In short: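 Fluorescent exchange assay: 100 nM EPAC2 with 250 nM RAP1B-BODIPY-GDP and 50 uM GDP; compound added, 5 min at room temperature, then read (ex 480/em 540 nm) every 5 min for 30 min. Normalized to 6.5 mM cAMP agonist control.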
On the % scale 0 is the no-effect control and ±100 the full control effect; potency means the concentration at half of the fitted maximal effect.
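Wherever activation is given: exchange makes BODIPY-GDP fluorescence drop when released from Rap1B; series mostly up to about 150 µM.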

Rap guanine nucleotide exchange factor 4 (Homo sapiens), sequence (Q8WZA2 whole entry, looked up): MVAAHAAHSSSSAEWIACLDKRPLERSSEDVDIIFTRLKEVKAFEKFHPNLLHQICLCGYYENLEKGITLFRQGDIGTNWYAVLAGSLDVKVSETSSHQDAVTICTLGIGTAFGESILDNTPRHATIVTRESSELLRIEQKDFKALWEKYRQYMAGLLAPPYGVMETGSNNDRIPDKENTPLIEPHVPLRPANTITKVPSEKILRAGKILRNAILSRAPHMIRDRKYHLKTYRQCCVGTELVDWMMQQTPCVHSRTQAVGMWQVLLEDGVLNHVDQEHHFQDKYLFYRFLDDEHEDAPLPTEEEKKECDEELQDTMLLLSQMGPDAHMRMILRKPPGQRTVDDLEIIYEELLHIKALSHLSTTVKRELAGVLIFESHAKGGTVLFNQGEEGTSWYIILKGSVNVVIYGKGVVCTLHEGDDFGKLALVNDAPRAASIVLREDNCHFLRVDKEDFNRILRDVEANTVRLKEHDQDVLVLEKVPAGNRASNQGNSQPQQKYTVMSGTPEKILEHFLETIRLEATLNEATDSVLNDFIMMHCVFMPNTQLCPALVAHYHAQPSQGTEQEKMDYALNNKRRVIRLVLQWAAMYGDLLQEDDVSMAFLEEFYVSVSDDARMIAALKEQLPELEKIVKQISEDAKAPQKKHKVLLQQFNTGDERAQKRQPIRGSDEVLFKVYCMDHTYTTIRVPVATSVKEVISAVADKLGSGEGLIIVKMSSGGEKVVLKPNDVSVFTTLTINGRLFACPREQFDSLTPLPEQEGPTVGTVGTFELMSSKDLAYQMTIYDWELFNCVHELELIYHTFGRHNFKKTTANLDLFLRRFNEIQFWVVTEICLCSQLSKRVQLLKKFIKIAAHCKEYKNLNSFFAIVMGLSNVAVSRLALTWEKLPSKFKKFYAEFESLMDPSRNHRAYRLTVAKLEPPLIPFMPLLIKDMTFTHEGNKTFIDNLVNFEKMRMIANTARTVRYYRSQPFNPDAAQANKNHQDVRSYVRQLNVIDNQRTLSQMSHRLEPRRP

Structure (SMILES)	activation	Potency
COc1cccc(-c2ccc3ncnc(NCc4cccnc4)c3c2)c1	-11%	–
NC(=S)c1ccc[n+]([C@@H]2O[C@@H](COP(=O)([O-])OP(=O)(O)OC[C@H]3O[C@@H](n4cnc5c(N)ncnc54)[C@H](OP(=O)(O)O)[C@@H]3O)C(O)C2O)c1 (stereo partly drawn)	-34.4%	–
Nc1ccc2nc[nH]c2c1	-7.36%	–
COc1cc(/C(C)=C/c2ccccc2)c2c(c1)oc1ccccc12	-19%	–
Nc1ccc2cc3ccc(N)cc3nc2c1	–	89.1 µM (active)
COC(=O)C1C(O)CC[C@H]2CN3CCc4c([nH]c5ccccc45)C3C[C@H]12 (stereo partly drawn)	2.5%	–
Cc1cc2c(c(-c3cnccn3)c1)OC(CNC(=O)c1ccc(-n3nc(C)cc3C)cc1)C2 (stereo not drawn)	-7.18%	–
CC(=O)[C@]1(O)Cc2c(O)c3c(c(O)c2[C@@H](O[C@H]2C[C@H](N)[C@H](O)[C@H](C)O2)C1)C(=O)c1ccccc1C3=O	–	100 µM (active)
CN(C)c1ccc(C(=C2C=CC(=[N+](C)C)C=C2)c2ccccc2)cc1	-24.7%	–
CC[C@@]1(O)C(=O)OCc2c1cc1n(c2=O)Cc2cc3cc(O)ccc3nc2-1	-2.34% and 12.4%	–
Cc1cc(C)n2nc(C(=O)NCC3Cc4cccc(-c5ccc(S(C)(=O)=O)cc5)c4O3)cc2n1 (stereo not drawn)	2.37%	–
COc1ncc2nc(C)c(=O)n(Cc3cccs3)c2n1	-6.26%	–
O=C(c1cn(C2CCCN(Cc3cc(Cl)ccc3O)C2)nn1)N1CCCCC1 (stereo not drawn)	-0.543%	–
COc1cccc(Nc2ncc3nc(-c4cccs4)c(=O)n(-c4ccccc4)c3n2)c1	–	50.1 µM (active)
CCCCCCC[n+]1ccc(/C=C/c2c(C)[nH]c3ccccc23)cc1	–	25.1 µM (active)
CCOC(=O)c1c[nH]c2cc(OCC(C)C)c(OCC(C)C)cc2c1=O	-9.73%	–
C=C1Cc2c(Cl)cc3[nH]c4c5c3c2[C@@]2(O)[C@@H]1C[C@@H]2C(C)(C)O[C@H]5[C@@H]1CC[C@@]2(O)[C@@]35O[C@@H]3[C@@H](O)[C@@H](C(=O)O)O[C@H]5CC[C@]2(C)[C@@]41C	-9.97%	–
COC(=O)C1CCN(Cc2ccc3c(c2)CN(C(=O)c2ccc(-n4cnnn4)cc2)CCO3)CC1	-3.06%	–
COc1cccc(Nc2ncc3nc(C)c(=O)n(C[C@H]4CCCO4)c3n2)c1	-13.4%	–
COCCn1c(=O)c(-c2ccc(F)cc2)nc2cnc(Nc3cccc(OC)c3)nc21	6.42%	–
N#CC[C@H](Cc1ccccc1)N1CC[C@@H](NC(=O)OCc2ccccc2)CCC1=O	-28.7%	–
CC[C@@]1(O)C(=O)OCc2c1cc1n(c2=O)Cc2cc3c(CN(C)C)c(O)ccc3nc2-1	–	89.1 µM (active)
COc1cccc(CNC(=O)c2c(OC)cc(=O)n3c2CCN(C(=O)c2cc(C)ccc2C)CC3)c1	-2.82%	–
